PubChem BioAssay (NCATS)
Values joined by “and” are separate entries in the source; they are usually repeats but may differ in a detail not shown here. Equal entries are not always repeated. Records with an inconclusive call do not appear. Active and inactive are the calls of the source. Unless noted, calls come from the whole dose curve; as a rule, active = well fitted curve in the direction sought with a large enough effect; inconclusive = small, poorly fitted or top-dose-only effect, or another doubt; inactive = no such curve, though single readings can be large; an effect the other way counts as inactive or inconclusive.

What was measured:
[1] = qHTS Assay for Identifying Gametocytocidal Compounds (AID 743244);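 note: % is set by controls: 0 for no effect and ±100 for the full control effect; actives lower the fluorescent signal which means gametocytes are killed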; settings: P. falciparum 3D7 stage III-V gametocytes, alamarBlue, 72 h; max response: stronger effect = lower value
Summary of the method: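 P. falciparum 3D7 stage III–V gametocytes (20,000 cells/well) were exposed to compounds for 72 h at 37 °C, 5% CO2. AlamarBlue was then added for 24 h; decreased resorufin fluorescence (Ex 525/Em 598 nm) indicated loss of viability.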

[2] = qHTS assay for measurement of the activity of small molecule inhibitors on Zika virus induced Caspase-3 activity in human iPSC derived neural progenitor cells (hNPCs) (AID 1224857); note: nearly all actives have a fitted effect of over 65% in size; note: potency is the fitted concentration of half-maximal effect
Summary of the method: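 hNPCs seeded 350 cells/well, cultured 16–20 h; compounds added 1 h before ZIKV (2 FFU/cell), 37 C 6 h. Caspase-Glo 3/7 luminescence after 30 min RT; % inhibition from induction scaled to uninfected (0%) and infected (100%) wells.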

[3] = qHTS profiling for inhibitors of Plasmodium falciparum (3D7) proliferation (AID 743322; call rule not given here;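 note: infected erythrocytes exposed to compound for 72 h before lysis; 100% = DMSO vehicle wells and 0% = 0.29 µM artemisinin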); settings: P. falciparum 3D7 proliferation; at 28.7 µM (top of the series) unless noted
Summary of the method: (§1)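 Parasite DNA was quantified by SYBR Green I fluorescence (ex 485, em 535 nm) after overnight lysis in saponin/Triton buffer at room temperature. Cultures at 0.3% parasitemia and 2.5% hematocrit were first exposed to compound for 72 h at 37 C; signals were normalised to artemisinin (0.29 uM) and vehicle wells.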

[4] = qHTS profiling for inhibitors of Plasmodium falciparum (DD2) proliferation (AID 743323; call rule not given here); settings: lower = more inhibition; at 28.7 µM (top of the series) unless noted
Summary of the method: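 P. falciparum Dd2-infected erythrocytes (0.3% parasitemia, 2.5% hematocrit) exposed 72 h at 37 C, 5% CO2. Lysis with SYBR Green, overnight at room temperature, fluorescence 485/535 nm; normalized to 0.29 uM artemisinin and DMSO.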

[5] = qHTS profiling for inhibitors of Plasmodium falciparum (HB3) proliferation (AID 743324); settings: Plasmodium falciparum HB3 blood-stage proliferation; at 28.7 µM (top of the series) unless noted;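 note: 100% = DMSO vehicle wells and 0% = artemisinin-treated control wells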
Summary of the method: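 SYBR Green fluorescence (485 ex/535 em) of lysed cultures, incubated overnight at room temperature in the dark, quantifies parasite DNA. Infected erythrocytes at 0.3% parasitemia and 2.5% hematocrit were exposed 72 h; values normalized to DMSO and 0.29 uM artemisinin controls.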

[6] = qHTS profiling of the MIPE4 collection as inhibitors of Plasmodium falciparum (3D7) proliferation (AID 743344; call rule not given here;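 note: scaled between DMSO vehicle wells and 0.29 µM artemisinin as full inhibition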); settings: P. falciparum 3D7 in erythrocytes, SYBR Green DNA fluorescence, 72 h; at 28.5 µM (top of the series)
Summary of the method: as §1

[7] = qHTS profiling of the MIPE4 collection as inhibitors of Plasmodium falciparum (DD2) proliferation (AID 743345; call rule not given here); settings: P. falciparum Dd2 in erythrocytes, SYBR Green DNA, 72 h; at 28.5 µM (top of the series)
Summary of the method: as §1

[8] = qHTS profiling of the MIPE4 collection as inhibitors of Plasmodium falciparum (DD2) proliferation (Rep 2) (AID 743346; call rule not given here); settings: P. falciparum Dd2 in erythrocytes, SYBR Green DNA, 72 h; at 28.5 µM (top of the series)
Summary of the method: as §1

[9] = qHTS profiling of the MIPE4 collection as inhibitors of Plasmodium falciparum (HB3) proliferation (AID 743347; call rule not given here;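 note: plate controls were DMSO vehicle wells for no effect and artemisinin wells for full effect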); settings: P. falciparum HB3 in erythrocytes, SYBR Green DNA, 72 h; at 28.5 µM (top of the series)
Summary of the method: as §1

[10] = qHTS assay for small molecule agonists of the antioxidant response element (ARE) signaling pathway measured by Nrf2-dependant transcriptional activity (AID 720636; active = well fitted curve in the direction sought with a large enough effect in the repeat runs; an effect the other way counts as inactive or inconclusive;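 note: HepG2 cells with an ARE-driven luciferase reporter; % of control where 0% means no effect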)
Summary of the method: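 HepG2 ARE-luc reporter line, 1% dialyzed FBS; 6 hr attachment at 37 C, compound pinned in, 16 hr at 37 C/5% CO2; ONE-Glo, 30 min RT, luminescence read.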

[11] = qHTS assay for small molecule antagonists of the retinoid-related orphan receptor gamma (ROR-gamma) signaling pathway - cell viability counter screen (AID 720652; active = well fitted curve in the direction sought with a large enough effect in the repeat runs; an effect the other way counts as inactive or inconclusive;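 note: CHO reporter cells with doxycycline-induced ROR-gamma expression; compound exposure lasted 16 hr before ATP read; % is set by controls: 0 for no effect and ±100 for the full control effect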)
Summary of the method: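 Steps: seed CHO cells bearing TET-inducible ROR and ROR response element-luciferase; rest 5 hr at 37 C; add compound, then doxycycline; incubate 16 hr; add CellTiter-Glo and read luminescence as ATP-based viability.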

[12] = qHTS assay for small molecule agonists of the antioxidant response element (ARE) signaling pathway measured by Nrf2-dependant transcriptional activity - cell viability counter screen (AID 720653; active = well fitted curve in the direction sought with a large enough effect in the repeat runs; an effect the other way counts as inactive or inconclusive; note: % is set by controls: 0 for no effect and ±100 for the full control effect); settings: ARE-bla HepG2 viability, CellTiter-Glo ATP luminescence, 16 h; stronger effect = lower value
Summary of the method: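 ARE-bla HepG2 cells treated with compounds for 16 h at 37C; this counter screen measures viability as intracellular ATP by CellTiter-Glo luminescence after 30 min at room temperature.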

[13] = qHTS assay for cell viability of HEK293 cells (AID 743288); settings: ATP luminescence (CellTiter-Glo), 18 h, stronger effect = lower value; note: % is set by controls: 0 for no effect and ±100 for the full control effect; nearly all actives have a fitted effect of over 50% in size
Summary of the method: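 Quantitative high-throughput screen: compounds were pinned onto parental HEK293 cells (2,000 per well) after a minimum 5 h settling at 37 C, incubated 18 h at 37 C, and intracellular ATP measured by luciferase luminescence.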

[14] = qHTS assay for cell viability of the p53RE-bla HCT-116 cell line (AID 743292); note: % is set by controls: 0 for no effect and ±100 for the full control effect; nearly all actives have a fitted effect of over 55% in size
Summary of the method: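 Luminescent ATP quantitation (CellTiter-Glo) served as the viability read-out; reagent was added after 16 h compound exposure at 37 C and read after 30 min at room temperature. Cells: p53RE-bla HCT-116, 4,000 per well.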

[15] = qHTS assay for measurement of the activity of small molecule inhibitors on Zika virus induced Caspase-3 activity in human astrocytoma cells (AID 1224859);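 note: plate controls were ZIKV-infected untreated cells for no effect and uninfected cells for full effect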
Summary of the method: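 Luminescence read-out (Caspase-Glo 3/7, 30 min RT) of caspase activity in SNB-19 cells infected 6 h with ZIKV, 2 FFU/cell, after 1 h compound pretreatment; % inhibition from induction normalised to uninfected (0%) and infected (100%) wells.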

**Q.** With `C[C@H]1[C@H]2CC[C@H]3[C@@H]4CC=C5C[C@@H](N(C)C)CC[C@]5(C)[C@H]4CC[C@]23CN1C` as the compound, how does the max response [1] read?
**A.** -6.8% (inactive)

**Q.** And the Potency [2]?
**A.** inactive

**Q.** Which remaining parasite growth % (stronger effect = lower value) [3] does the source give for `O=C1C(=O)c2ccccc2C(O)=C1C1CCC(c2ccc(Cl)cc2)CC1` (stereo unspecified) here?
**A.** 9.76e-05%

**Q.** What about the activity, percent of control [4] of the same compound?
**A.** 3.7%

**Q.** And the remaining proliferation (% of control), lower = more inhibition [5]?
**A.** 1.19%

**Q.** And the parasite growth, % of DMSO control [6]?
**A.** 9.11%

**Q.** And the parasite growth remaining, % of DMSO control (lower = more inhibition) [7]?
**A.** 9.71%

**Q.** What about the parasite growth, % of control (lower = inhibition) [8] of the same compound?
**A.** 18.4%

**Q.** And the growth, % of control [9]?
**A.** 5.96%

**Q.** And the Potency [2]?
**A.** inactive

**Q.** With `O=C1c2cccc3c2[C@H](CCC3)CN1[C@@H]1CN2CCC1CC2` as the compound, how does the max response [1] read?
**A.** -7.45% (inactive)

**Q.** And the Potency [2]?
**A.** inactive

**Q.** Which max response [1] does the source give for `CC(=O)NC(=O)c1ccccc1O` here?
**A.** -9.03% (inactive)

**Q.** What about the Potency [2] of the same compound?
**A.** inactive

**Q.** Which outcome [10] does the source give for `CCCN(CCC)S(=O)(=O)c1ccc(C(=O)O)cc1` here?
**A.** inactive

**Q.** What about the outcome [11] of the same compound?
**A.** inactive

**Q.** And the max response [12]?
**A.** 9.27% (inactive) and -1.08% (inactive)

**Q.** And the max response [1]?
**A.** 12.9% (inactive)

**Q.** And the max response [13]?
**A.** 7.44% (inactive) and -5.93% (inactive)

**Q.** What about the outcome [14] of the same compound?
**A.** inactive

**Q.** And the outcome [15]?
**A.** inactive

**Q.** Which results are given for `COP(=O)(OC)OC(c1ccc(Cl)cc1)P(=O)(OC)OC` (stereo unspecified)?
**A.** max response [1]: 0.577% (inactive); Potency [2]: inactive

**Q.** Which max response [1] does the source give for `CC(CNC1CCCCC1)OC(=O)c1ccccc1` (stereo unspecified) here?
**A.** 10.4% (inactive)

**Q.** What about the remaining parasite growth % (stronger effect = lower value) [3] of the same compound?
**A.** 106% [at 9.63 µM]

**Q.** And the activity, percent of control [4]?
**A.** 61.4% [at 9.63 µM]

**Q.** And the remaining proliferation (% of control), lower = more inhibition [5]?
**A.** 111% [at 9.63 µM]

**Q.** What about the Potency [2] of the same compound?
**A.** inactive

**Q.** What about the outcome [15] of the same compound?
**A.** inactive

**Q.** Which results are given for `OCCOCCN1CCN(C2=Nc3ccccc3Sc3ccccc32)CC1`?
**A.** max response [1]: -0.0618% (inactive); Potency [2]: inactive

**Q.** Which outcome [10] does the source give for `C/C=C/c1ccc(O)c(OC)c1` here?
**A.** inactive

**Q.** What about the outcome [11] of the same compound?
**A.** inactive

**Q.** And the max response [12]?
**A.** -8.93% (inactive) and -1.72% (inactive)

**Q.** And the max response [1]?
**A.** 26.3% (inactive)

**Q.** What about the max response [13] of the same compound?
**A.** -4.69% (inactive) and 11.4% (inactive)

**Q.** And the outcome [14]?
**A.** inactive

**Q.** And the Potency [2]?
**A.** inactive

**Q.** What does the source list for `CN1CCN(c2cc3c(cc2F)c(=O)c(C(=O)O)cn3-c2ccc(F)cc2)CC1`?
**A.** max response [1]: -4.31% (inactive); Potency [2]: inactive

**Q.** With `C#C[C@]1(O)CC[C@H]2[C@@H]3[C@H](C)CC4=C(CCC(=O)C4)[C@H]3CC[C@@]21C` as the compound, how does the outcome [15] read?
**A.** inactive

**Q.** With `CC(C)[N+](C)(C)CC(O)COc1cccc2ccccc12` (stereo unspecified) as the compound, how does the max response [1] read?
**A.** -10.5% (inactive)

**Q.** And the Potency [2]?
**A.** inactive

**Q.** With `O=[N+]([O-])c1cccc(S(=O)(=O)NCCNS(=O)(=O)c2cccc([N+](=O)[O-])c2)c1` as the compound, how does the max response [1] read?
**A.** 1.36% (inactive)

**Q.** And the Potency [2]?
**A.** inactive

**Q.** Which results are given for `CCOC(=O)[C@H](CCc1ccccc1)N[C@@H](C)C(=O)N1[C@H](C(=O)O)C[C@@H]2CCC[C@@H]21`?
**A.** max response [1]: -0.0266% (inactive); Potency [2]: inactive

**Q.** Which results are given for `CCCCNc1ccc(C(=O)OCCOCCOCCOCCOCCOCCOCCOCCOCCOC)cc1`?
**A.** max response [1]: -1.52% (inactive); Potency [2]: inactive

**Q.** With `CC(=C(CCOC(=O)C(C)C)SSC(CCOC(=O)C(C)C)=C(C)N(C=O)Cc1cnc(C)nc1N)N(C=O)Cc1cnc(C)nc1N` as the compound, how does the max response [1] read?
**A.** -5.02% (inactive)

**Q.** And the Potency [2]?
**A.** 11.2 µM (active)
